# Inconclusive results are not listed. Calls of active or inactive are those of the source. How the source made its calls: active means hit-call score of the fitted dose curve at least 0.9, where 1 is the maximum; inconclusive means response in the unintended direction; inactive means score below 0.9.
# Read-out: Broad substrate specificity ATP-binding cassette transporter ABCG2 (Homo sapiens) (UniProt Q9UNQ0)
# Experiment: CLD_ABCG2_48hr: CellzDirect (CLD) Gene Expression Assay for ABC Transporter (ABCG2) at 48 hours (AID 2283704);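 on AC50: potency for induction of ABCG2 mRNA above the DMSO baseline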
# Experimental: CLD_48hr is a cell-based, multiplexed-readout assay that uses hepatocyte, a human liver primary cell, with measurements taken at 48 hours after chemical dosing in a 96-well plate.CLD_ABCG2_48hr is one of 16 assay component(s) measured or calculated from the CLD_48hr assay. It is designed to make measurements of mRNA induction, a form of inducible reporter, as detected with chemiluminescence signals by Quantitative Nuclease Protection Assay (qNPA) technology.Data from the assay component CLD_ABCG2_48hr was analyzed at the endpoint, CLD_ABCG2_48hr, in the positive analysis fitting direction relative to DMSO as the negative control and baseline of activity. Using a type of inducible reporter, gain-of-signal activity can be used to understand changes in the reporter gene as they relate to the gene ABCG2. Furthermore, this assay endpoint can be referred to as a primary readout. To generalize the intended target to other relatable targets, this assay endpoint is annotated to the transporter intended target family, where subfamily is ABC transporter.
# Human hepatocyte cultures were treated daily for two consecutive days with fresh dosing solutions containing appropriate concentrations of the 320 ToxCast chemicals (chemical identities were blinded to CellzDirect and other ToxCast collaborators), vehicle control (0.2% DMSO), and positive control inducers as summarized in Table 1. Due to the large number of treatment groups and chemicals examined, the ToxCast chemicals were divided into two groups (spanning two independent cultures of hepatocytes from separate donor preparations (Hu778: ToxCast plates 1 and 2; Hu776: ToxCast plates 3 and 4). Each preparation of human hepatocyte cultures was treated with respective vehicle control, medium only control, set of six positive controls/reference chemicals for the five hepatic receptor pathways, and a subset of eight of the ToxCast chemicals (indoxacarb, pyrithiobac-sodium, norflurazon, cyhalofop-butyl, methomyl, thiram, acetochlor, and propiconazole). These replicate data, coupled with internal replicates designed within the blinded ToxCast chemical library, provided additional data to evaluate interindividual differences between hepatocyte preparations and their potential impact on chemical profiles.Cell morphology and integrity were evaluated using phase-contrast microscopy as an indicator of hepatocyte cell health (Tyson & Green, 1987). Cultures for each treatment group (i.e., media, vehicle [0.2% DMSO], positive control inducers [multiple concentrations], and the ToxCast chemicals [multiple concentrations]) were observed and cell morphology was assessed relative to vehicle control cultures at each harvest time point (0, 6, 24, or 48 h). […] Images were evaluated at the conclusion of the study to assess changes in cell integrity and account for the effects of chemical exposure on uncharacteristic changes in concentration-dependent gene expression profiles. The results from these determinations of apparent cytotoxicity were annotated (yes/no) alongside the corresponding qNPA data for reference.At the conclusion of each treatment period, hepatocyte cultures (96-well) were washed with 1 volume of HBSS, lysed by addition of 25 ul ArrayPlate lysis buffer (HTG, Tucson, AZ), and 70 ul/well of Denaturation Oil, denatured by incubation at 95C for 10 min, and frozen at approximately -70C until analysis by nuclease protection assay (qNPA) (Roberts et al., 2007). For qNPA analysis, cell lysates were thawed at 50C for approximately 30 min, qNPA probes were added, and samples were incubated at 95C for 10 min to begin the detection process by denaturing the target RNA, dissociating the duplexes and secondary structure hybridization. At the conclusion of the hybridization period, S1 nuclease reagent was added to each sample to digest all nonprotected nucleotides at 50C for 60-90 min. […]
# Sequence of Broad substrate specificity ATP-binding cassette transporter ABCG2 (Homo sapiens) (Q9UNQ0 whole entry, looked up): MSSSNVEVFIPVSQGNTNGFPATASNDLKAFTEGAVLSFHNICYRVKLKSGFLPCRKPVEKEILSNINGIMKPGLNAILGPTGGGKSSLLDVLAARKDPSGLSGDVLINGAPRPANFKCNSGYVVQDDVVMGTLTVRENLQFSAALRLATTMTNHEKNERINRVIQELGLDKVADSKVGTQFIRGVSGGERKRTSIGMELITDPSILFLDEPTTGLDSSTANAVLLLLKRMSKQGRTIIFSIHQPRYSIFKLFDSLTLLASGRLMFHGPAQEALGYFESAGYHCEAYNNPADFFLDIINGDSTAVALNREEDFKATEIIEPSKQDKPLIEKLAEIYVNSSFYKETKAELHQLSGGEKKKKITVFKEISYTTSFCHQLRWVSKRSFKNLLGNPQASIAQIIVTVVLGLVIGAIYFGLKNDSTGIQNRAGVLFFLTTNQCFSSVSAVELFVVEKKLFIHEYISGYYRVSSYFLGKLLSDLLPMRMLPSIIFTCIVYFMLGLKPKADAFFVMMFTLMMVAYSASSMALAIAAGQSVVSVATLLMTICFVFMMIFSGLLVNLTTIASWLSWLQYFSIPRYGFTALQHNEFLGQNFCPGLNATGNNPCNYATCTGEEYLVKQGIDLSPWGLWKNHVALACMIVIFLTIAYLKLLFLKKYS
Structure (SMILES),outcome,AC50
CSC(=O)c1cccc2nnsc12,inactive,–
S=C(S)NCCNC(=S)S.[Mn+2].[S-]C([S-])=NCCN=C([S-])[S-].[Zn+2],–,3.67 µM (active)
CCC(O)=C1C(=O)CC(C(=O)O)CC1=O (centres undefined),inactive,–
N#CSCSc1nc2ccccc2s1,inactive,–
CCC(C)OC(=O)N1CCCCC1CCO (centres undefined),inactive,–
COCCO,inactive,–
COc1c(Cl)ccc(Cl)c1C(=O)O,inactive,–
CCCOC(=O)NCCCN(C)C,inactive,–
CCNc1nc(N)nc(Cl)n1,inactive,–
CCOC(=O)C(C)Oc1ccc(Oc2nc3ccc(Cl)cc3o2)cc1 (centres undefined),inactive,–
CC1(C)C(C=C(Cl)Cl)C1C(=O)OCc1cccc(Oc2ccccc2)c1 (centres undefined),inactive,–
S=C([S-])NCCNC(=S)[S-].[Mn+2],–,3.4 µM (active)
CCCCC(CC)CN1C(=O)C2C3C=CC(C3)C2C1=O (centres undefined),inactive,–
CCOC(=O)NCCOc1ccc(Oc2ccccc2)cc1,inactive,–
C#CCOC(=O)[C@@H](C)Oc1ccc(Oc2ncc(Cl)cc2F)cc1,inactive,–
CCCN(CCC)C(=O)SCC,inactive,–
COC(=O)c1ccccc1C(=O)O,inactive,–
COC(=O)c1ccc(I)cc1S(=O)(=O)NC(=O)Nc1nc(C)nc(OC)n1,inactive,–
Cc1nn(C)c(Oc2ccccc2)c1C=NOCc1ccc(C(=O)OC(C)(C)C)cc1,inactive,–
C=CCOC(Cn1ccnc1)c1ccc(Cl)cc1Cl (centres undefined),–,34.9 µM (active)
CC(C)(C)[C@@H](O)[C@@H](Cc1ccc(Cl)cc1)n1cncn1,inactive,–
CCCCCOC(=O)COc1cc(N2C(=O)C3=C(CCCC3)C2=O)c(F)cc1Cl,inactive,–
CCOC(=O)COc1cc(-n2ncc(C(F)(F)F)c(C)c2=O)c(F)cc1Cl,inactive,–
CC(C)(c1ccc(O)cc1)c1ccc(O)cc1,inactive,–

# — PubChem BioAssay (EPA / NIEHS)
